Reference: article PMC7862700, “An all-to-all approach to the identification of sequence-specific readers for epigenetic DNA modifications on cytosine”

What was measured:
Assay in all cases: DAPPL (digital affinity profiling via proximity ligation, sequencing); 10 mM Tris-HCl pH 7.5, 50 mM NaCl, 1 mM DTT, 4% glycerol, room temperature, 30 min; GST-TFs on glutathione beads, 16-mer random dsDNA library, 0.1% formaldehyde crosslink after washing; high values mean tight binding
FEV = biological target: T1, FEV (Homo sapiens, UniProt Q99581 1-238); details: protein: recombinant; tags: N-terminal GST; dsDNA, one strand shown
T1 sequence: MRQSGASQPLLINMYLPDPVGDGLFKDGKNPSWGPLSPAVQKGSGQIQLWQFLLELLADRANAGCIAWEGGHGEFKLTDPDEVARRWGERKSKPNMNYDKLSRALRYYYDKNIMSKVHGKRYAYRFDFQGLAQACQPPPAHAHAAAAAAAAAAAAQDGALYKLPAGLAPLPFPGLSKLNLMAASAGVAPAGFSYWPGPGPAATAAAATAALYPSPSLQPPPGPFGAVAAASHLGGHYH
In short: (§1)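 Binding signal is each hexamer's read frequency for a factor divided by its frequency in the tag-only sample. The factors were GST-fused human transcription factors from yeast, captured on glutathione beads, DNA-barcoded and pooled with that sample. Pools were incubated with 200 nmole of a random double-stranded 16-mer DNA library in Tris/NaCl/DTT/glycerol buffer at room temperature for 30 min, then washed, crosslinked with 0.1% formaldehyde, proximity-ligated with BsaI/T4 ligase (1 h, 37 °C), PCR-amplified and sequenced on an Illumina NextSeq500.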

ETV5 = ETV5 (Homo sapiens, UniProt P41161 1-510); details: protein: recombinant; tags: N-terminal GST; dsDNA, one strand shown
In short: as §1

HSF1 = HSF1 (Homo sapiens, UniProt Q00613 1-529); details: protein: recombinant; tags: N-terminal GST; chain copies: 3; dsDNA, one strand shown
In short: as §1

SPIC = biological target: T2, SPIC (Homo sapiens, UniProt Q8N5J4 1-248); details: protein: recombinant; tags: N-terminal GST; dsDNA, one strand shown
T2 sequence: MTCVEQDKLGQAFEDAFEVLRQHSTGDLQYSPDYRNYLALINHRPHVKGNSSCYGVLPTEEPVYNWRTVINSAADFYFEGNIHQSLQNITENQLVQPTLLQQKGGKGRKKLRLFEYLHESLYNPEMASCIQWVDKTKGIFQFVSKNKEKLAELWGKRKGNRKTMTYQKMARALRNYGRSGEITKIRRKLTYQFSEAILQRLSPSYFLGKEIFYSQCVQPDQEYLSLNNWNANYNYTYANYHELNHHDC
In short: as §1

ELF4 = ELF4 (Homo sapiens, UniProt Q99607 1-663); details: protein: recombinant; tags: N-terminal GST; dsDNA, one strand shown
In short: as §1

ELK4 = biological target: T3, ELK4 (Homo sapiens, UniProt P28324-2 1-405); details: protein: recombinant; tags: N-terminal GST; dsDNA, one strand shown
T3 sequence: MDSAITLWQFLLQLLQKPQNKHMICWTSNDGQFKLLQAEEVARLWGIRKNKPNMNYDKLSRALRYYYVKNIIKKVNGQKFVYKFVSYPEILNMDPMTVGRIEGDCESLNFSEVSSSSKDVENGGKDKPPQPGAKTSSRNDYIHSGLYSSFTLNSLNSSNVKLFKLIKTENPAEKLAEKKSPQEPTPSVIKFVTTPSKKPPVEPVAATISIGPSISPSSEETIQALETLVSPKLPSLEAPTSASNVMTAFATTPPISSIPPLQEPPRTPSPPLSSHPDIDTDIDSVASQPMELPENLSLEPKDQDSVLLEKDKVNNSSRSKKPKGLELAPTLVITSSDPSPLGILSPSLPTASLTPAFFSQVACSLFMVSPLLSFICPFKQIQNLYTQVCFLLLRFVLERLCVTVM
In short: as §1

ETV2 = biological target: T4, ETV2 (Homo sapiens, UniProt O00321 1-342); details: protein: recombinant; tags: N-terminal GST; dsDNA, one strand shown
T4 sequence: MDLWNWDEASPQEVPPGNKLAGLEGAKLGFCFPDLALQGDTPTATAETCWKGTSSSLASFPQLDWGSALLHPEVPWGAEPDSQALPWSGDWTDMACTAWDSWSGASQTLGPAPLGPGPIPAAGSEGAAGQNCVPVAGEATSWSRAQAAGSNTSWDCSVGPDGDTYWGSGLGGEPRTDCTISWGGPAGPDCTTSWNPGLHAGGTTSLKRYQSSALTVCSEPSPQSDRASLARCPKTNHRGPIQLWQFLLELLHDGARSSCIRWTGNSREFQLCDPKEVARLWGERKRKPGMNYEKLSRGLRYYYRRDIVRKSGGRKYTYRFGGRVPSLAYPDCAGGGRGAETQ
In short: as §1

ELF3 = biological target: T5, ELF3 (Homo sapiens, UniProt P78545 1-371); details: protein: recombinant; tags: N-terminal GST; dsDNA, one strand shown
T5 sequence: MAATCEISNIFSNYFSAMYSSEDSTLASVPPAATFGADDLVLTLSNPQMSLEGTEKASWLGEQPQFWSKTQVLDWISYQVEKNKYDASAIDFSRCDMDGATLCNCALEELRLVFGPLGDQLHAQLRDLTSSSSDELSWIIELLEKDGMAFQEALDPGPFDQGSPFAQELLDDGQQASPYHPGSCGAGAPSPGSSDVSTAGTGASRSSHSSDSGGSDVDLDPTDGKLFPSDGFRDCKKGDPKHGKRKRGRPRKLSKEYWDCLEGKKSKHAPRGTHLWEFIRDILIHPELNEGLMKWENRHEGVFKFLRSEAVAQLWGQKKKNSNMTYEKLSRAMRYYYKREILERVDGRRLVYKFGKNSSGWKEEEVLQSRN
In short: as §1

CRX = CRX (Homo sapiens, UniProt O43186 1-299); details: protein: recombinant; tags: N-terminal GST; dsDNA, one strand shown
In short: as §1

Sequence of ETV5 (P41161 whole entry): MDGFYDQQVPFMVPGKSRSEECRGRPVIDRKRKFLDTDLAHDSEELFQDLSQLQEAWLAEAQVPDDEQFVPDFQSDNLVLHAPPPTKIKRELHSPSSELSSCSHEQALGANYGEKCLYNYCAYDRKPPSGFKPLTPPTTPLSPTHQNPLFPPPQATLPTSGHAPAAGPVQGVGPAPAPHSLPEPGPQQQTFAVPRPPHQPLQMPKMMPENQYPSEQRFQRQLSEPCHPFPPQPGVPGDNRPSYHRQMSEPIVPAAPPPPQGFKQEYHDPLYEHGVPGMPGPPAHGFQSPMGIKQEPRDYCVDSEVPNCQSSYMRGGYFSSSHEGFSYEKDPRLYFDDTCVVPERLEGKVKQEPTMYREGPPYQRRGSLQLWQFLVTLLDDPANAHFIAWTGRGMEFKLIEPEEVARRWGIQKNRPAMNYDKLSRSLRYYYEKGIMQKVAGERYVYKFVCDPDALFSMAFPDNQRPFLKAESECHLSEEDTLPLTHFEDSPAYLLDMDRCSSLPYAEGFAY
Sequence of HSF1 (Q00613 whole entry): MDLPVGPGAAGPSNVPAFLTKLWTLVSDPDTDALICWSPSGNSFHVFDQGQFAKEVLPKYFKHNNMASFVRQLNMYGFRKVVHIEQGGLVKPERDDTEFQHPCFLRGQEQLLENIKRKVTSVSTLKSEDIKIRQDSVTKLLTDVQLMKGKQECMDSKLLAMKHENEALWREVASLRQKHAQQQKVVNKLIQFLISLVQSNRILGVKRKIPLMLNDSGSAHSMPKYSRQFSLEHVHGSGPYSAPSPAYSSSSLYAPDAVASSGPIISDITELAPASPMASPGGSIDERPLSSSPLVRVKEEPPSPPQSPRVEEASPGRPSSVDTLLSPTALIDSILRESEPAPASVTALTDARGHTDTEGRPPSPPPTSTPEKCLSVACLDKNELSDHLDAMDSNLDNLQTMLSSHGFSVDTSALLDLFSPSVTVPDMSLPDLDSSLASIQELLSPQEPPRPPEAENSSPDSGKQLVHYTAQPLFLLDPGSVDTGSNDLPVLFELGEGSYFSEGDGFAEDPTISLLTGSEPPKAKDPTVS
Sequence of CRX (O43186 whole entry): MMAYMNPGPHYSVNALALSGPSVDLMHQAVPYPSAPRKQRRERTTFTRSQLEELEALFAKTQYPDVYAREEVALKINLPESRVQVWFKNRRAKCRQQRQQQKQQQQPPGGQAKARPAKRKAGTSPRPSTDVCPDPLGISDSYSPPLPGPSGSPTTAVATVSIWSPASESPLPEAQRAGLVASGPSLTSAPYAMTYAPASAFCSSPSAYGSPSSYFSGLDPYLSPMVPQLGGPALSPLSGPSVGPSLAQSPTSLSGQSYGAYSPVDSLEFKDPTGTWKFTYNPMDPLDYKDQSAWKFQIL
Sequence of ELF4 (Q99607 whole entry): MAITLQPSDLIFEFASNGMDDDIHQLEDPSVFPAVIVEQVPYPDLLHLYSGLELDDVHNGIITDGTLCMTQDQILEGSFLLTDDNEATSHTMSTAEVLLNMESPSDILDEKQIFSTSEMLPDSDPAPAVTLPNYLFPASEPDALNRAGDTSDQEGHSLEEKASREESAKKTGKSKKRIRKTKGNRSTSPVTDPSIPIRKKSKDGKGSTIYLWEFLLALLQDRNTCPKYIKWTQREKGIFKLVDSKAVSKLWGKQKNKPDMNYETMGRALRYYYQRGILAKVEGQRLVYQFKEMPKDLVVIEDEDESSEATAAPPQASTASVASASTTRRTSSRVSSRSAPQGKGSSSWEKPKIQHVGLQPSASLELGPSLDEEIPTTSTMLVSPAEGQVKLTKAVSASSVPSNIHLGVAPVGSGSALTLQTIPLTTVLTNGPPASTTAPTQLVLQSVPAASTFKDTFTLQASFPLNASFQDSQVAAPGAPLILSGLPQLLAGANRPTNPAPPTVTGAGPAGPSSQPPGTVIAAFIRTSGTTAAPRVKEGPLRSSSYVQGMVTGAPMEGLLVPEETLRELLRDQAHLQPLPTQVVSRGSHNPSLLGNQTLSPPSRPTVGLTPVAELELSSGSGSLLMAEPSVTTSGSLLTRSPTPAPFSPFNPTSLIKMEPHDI

TACTTA
binding signal (FEV): 1.12 fold enrichment (6-mer frequency, TF over GST control) | binding signal (ETV5): 1.17 fold enrichment (6-mer frequency, TF over GST control) | binding signal (HSF1): 1.7 fold enrichment (6-mer frequency, TF over GST control) | binding signal (SPIC): 1.12 fold enrichment (6-mer frequency, TF over GST control) | binding signal (ELF4): 1.21 fold enrichment (6-mer frequency, TF over GST control) | binding signal (ELK4): 1.25 fold enrichment (6-mer frequency, TF over GST control) | binding signal (ETV2): 1.16 fold enrichment (6-mer frequency, TF over GST control) | binding signal (ELF3): 1.33 fold enrichment (6-mer frequency, TF over GST control) | binding signal (CRX): 2.6 fold enrichment (6-mer frequency, TF over GST control)
